Shown are actives, neighbours in structure and some others; about 3.6% of the full set was active somewhere.
mHTT CaM bind = mutant huntingtin-calmodulin interaction inhibitors – biochemical, AlphaScreen, primary screen. P42858. AlphaScreen His-mHTT/GST-CaM binding, luminescence. inhibition, % at 15 µM. 190,000 tested, 3.6% active. AID 1671202, 2021;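 further: 0% = both proteins with DMSO and 100% = one protein alone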
Pf apPOL inh = Pf-apPOL inhibitors, biochemical, fluorescence | 210,000 tested, 0.25% active | inhibition, % at 10 µM | Recombinant Pf-apPOL, molecular beacon fluorescence, 1.5 h | Plasmodium falciparum apicoplast DNA polymerase (apPOL)
* = called active by the depositor; i = inactive; · = no result given. No stated cut-off is given here; in the data, active means inhibition above about 50%; inactive means the rest.

SMILES	mHTT CaM bind	Pf apPOL inh
O=C1/C(=C/N(C(=O)c2ccco2)c2ccc([N+](=O)[O-])cc2)Sc2ccccc21	19	32
CCN1c2cc(C)ccc2-n2cccc2C12CCN(C(=O)NCC1CCCO1)CC2 (stereo unspecified)	65*	2
O=C1NN(c2ccc(Br)cc2)C(=O)/C1=C/c1ccc([N+](=O)[O-])o1	97*	5
CC(=O)c1ccc(NC2=C(N3CCCCC3)C(=O)c3ccccc3C2=O)cc1	14	-12
COc1nn(C)cc1C(=O)Nc1nnc(-c2csc(C)n2)o1	58*	0
Cc1ccc(C(=O)Nc2ccc3c(c2)Sc2ncccc2C(=O)N3C)cc1	10	-12
NC(=O)C1CCN(CC(=O)N2N=C(c3ccc(F)cc3)CC2c2ccccc2)CC1 (stereo unspecified)	16	4
COc1cc([N+](=O)[O-])cc2c1NC(c1ccc(Cl)cc1)C1CC=CC21 (stereo unspecified)	38	9
CC1(C)C(C=C(Cl)Cl)C1C(=O)Nc1ccc(Br)cc1 (stereo unspecified)	53*	0
O=S(=O)(c1ccc(F)c(F)c1)N1CCC(c2noc(-c3cccc(F)c3)n2)CC1	-4	-5
O=C1CCC[C@H]2C[C@H](NCCc3ccncc3)CC[C@]23CCCN13	77*	-8
O=C(c1ccccn1)N1CCCC2(C1)Nc1ccccc1NC2=NC1CCCC1 (stereo unspecified)	24	0
O=C(C1CCN(Cc2ccc(OCc3ccccc3)cc2)CC1)N1CCN(c2ccccc2)CC1	63*	-7
O=C(NCCC(O)c1ccoc1)c1ccoc1 (stereo unspecified)	-1	-2
COc1ccccc1-c1ccc(N2CCN(C(=O)c3cccs3)CC2)nn1	-6	-8
CC1(C)CC(=O)C2=C(C1)OC(N)=C(C#N)C2c1ccc(F)cc1 (stereo unspecified)	4	-6
COc1ccc(C=C(C#N)c2ccccn2)cc1	·	1
COc1ccc(C=C2SC(=S)N(C(C(=O)O)C(C)C)C2=O)cc1 (stereo unspecified)	3	-55
O=[N+]([O-])c1c(NCCCO)cc(Nc2ccc(F)cc2)c2nonc12	7	4
Cc1ccc(-c2csc(NC(=O)c3ccc(Br)s3)n2)o1	13	0
NS(=O)(=O)c1ccc(NC(NC(=O)c2ccc([N+](=O)[O-])cc2)C(Cl)(Cl)Cl)cc1 (stereo unspecified)	15	-10
Cc1cccc(N2CCC(C(=O)Nc3ccc(F)cc3F)C2=O)c1C (stereo unspecified)	-6	1
N=C1S/C(=C\c2ccc(-c3ccc(F)c(Cl)c3)o2)C(=O)N1c1nonc1N	51*	0
COc1ccccc1CN1CCc2nc(Nc3ccccc3OC)ncc2C1	21	-1
Cc1ccc(C)c(NC(=O)N2CC3CCCN3c3ccccc32)c1 (stereo unspecified)	47	-5
SMILES	mHTT CaM bind	Pf apPOL inh
Cc1[nH]c(=O)[nH]c(=O)c1CCC(=O)Nc1cccc(-c2nc3ccccc3o2)c1	22	-20
CC1CCCCN1C(=O)c1cn(C)c(=O)c2c1c1ccccc1n2C (stereo unspecified)	1	-2
Clc1ccc(-c2csc(=Nc3ccccc3)n2CCCN2CCOCC2)cc1	98*	-6
Cc1ccc(-c2csc(Nc3ccc(Cl)cc3)n2)cc1	47	0
O=[N+]([O-])c1cc(SCc2ccco2)c2c(C3OCCO3)nn(-c3ccccc3)c2c1	78*	-2
Cc1ccc(C2CC(C(F)(F)F)n3nc(C(=O)Nc4cccc(CCC#N)c4)cc3N2)cc1 (stereo unspecified)	18	-1
O=C(NCc1cnccn1)c1ccc(N2CCNC(c3ccccc3)C2)nc1 (stereo unspecified)	29	-9
O=c1[nH]c2ccccc2n1CCCSc1cccs1	5	-1
CN(C)c1ccc([N+](=O)[O-])cc1/C=C1\C(=O)NN(c2ccc(F)cc2)C1=O	10	6
O=C(Cc1ccccc1)NC(c1ccccc1)c1ccc2cccnc2c1O (stereo unspecified)	100*	i
Fc1ccc(C2Oc3ccccc3C3=C2C(c2cccs2)n2ncnc2N3)cc1 (stereo unspecified)	61*	-3
CCCCC(=O)NC(c1cccc([N+](=O)[O-])c1)c1ccc2cccnc2c1O (stereo unspecified)	100*	-7
O=C1CN(C(=O)COc2ccc(Cl)cc2)C(c2ccc(F)cc2)c2cc(F)ccc2N1 (stereo unspecified)	24	-1
Cc1[nH]c2ccccc2c1C(Nc1nccs1)c1ccc2c(c1)OCO2 (stereo unspecified)	83*	7
CCCN1CCN(c2ncc3c(n2)CCN(Cc2cccc(OC)c2)C3)CC1	9	-2
N#CC1=C(N)Oc2n[nH]c(-c3ccccc3)c2C1c1ccccc1Cl (stereo unspecified)	9	-5
CNC(=O)N1CCCC(c2cccc(C(=O)N3CCN(c4ccccc4Cl)CC3)c2)C1 (stereo unspecified)	3	-1
Cc1ccc(C2=NNC3(S2)C(=O)Nc2ccc(C)cc23)cc1 (stereo unspecified)	100*	0
CC(=O)Nc1nc(-c2cc3cc(Cl)cc(Cl)c3oc2=O)cs1	3	98*
CCN(Cc1ccccc1)c1cc2c(c3c1ccn3C)C1CCC2O1 (stereo unspecified)	12	0
